PubChem BioAssay (NCATS)
Values without a mark were called inactive. Inconclusive results are not listed. Entries that show only a call come without a potency. Calls of active or inactive are those of the source. Unless noted, the call rests on the fitted dose curve; in most records, active means well fitted curve in the direction sought with a large enough effect; inconclusive means small, poorly fitted or top-dose-only effect, or another doubt; inactive means no such curve, though single readings can be large; an effect the other way counts as inactive or inconclusive.

What was measured:
[1] = system: UISO; experiment: qHTS assay to identify novel small-molecules to repurpose for Merkel cell carcinoma treatment (AID 1296009); settings: MCC and control cell lines, CellTiter-Glo viability, 72 h; series mostly up to 46 µM; further: nearly all actives have a fitted effect of over 60% in size
Outline: (§1)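 Viability readout: ATP luminescence (CellTiter-Glo) after 72 hr drug exposure at 37 degree celsius. Dose-response format was 8 points for NPC and 11 points for MIPE; data normalized to in-plate controls.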

[2] = system: WaGa; experiment: as above; settings: MCC and control cell lines, CellTiter-Glo viability, 72 h; series mostly up to 46 µM
Outline: as §1

[3] = system: C33A; experiment: Primary qHTS to identify gynecologic anti-cancer compounds using libraries of approved drugs and bioactive compounds (AID 1345084); settings: Gynecologic cancer cell panel viability, ATPlite luminescence, 48 h; series mostly up to 57.5 µM; further: nearly all actives have a fitted effect of over 55% in size
Outline: (§2)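 Luminescence from the ATPlite ATP-monitoring reagent indicates viable cell number; lower signal means cytotoxicity. Cells received compound 16 h after seeding and were exposed for 48 h across five concentrations.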

[4] = system: CAOV3; experiment: as above; settings: Gynecologic cancer cell panel viability, ATPlite luminescence, 48 h; series mostly up to 57.5 µM
Outline: as §2

[5] = system: CASKI; experiment: as above; settings: Gynecologic cancer cell panel viability, ATPlite luminescence, 48 h; series mostly up to 57.5 µM
Outline: as §2

[6] = system: Es-2; experiment: as above; settings: Gynecologic cancer cell panel viability, ATPlite luminescence, 48 h; series mostly up to 57.5 µM
Outline: as §2

[7] = system: HeLa; experiment: as above; settings: Gynecologic cancer cell panel viability, ATPlite luminescence, 48 h; series mostly up to 57.5 µM
Outline: as §2

[8] = system: Hek293T; experiment: as above; settings: Gynecologic cancer cell panel viability, ATPlite luminescence, 48 h, control line for the selectivity index; series mostly up to 57.5 µM
Outline: as §2

[9] = system: JEG-3; experiment: as above; settings: Gynecologic cancer cell panel viability, ATPlite luminescence, 48 h; series mostly up to 57.5 µM
Outline: as §2

[10] = system: OV90; experiment: as above; settings: Gynecologic cancer cell panel viability, ATPlite luminescence, 48 h; series mostly up to 57.5 µM
Outline: as §2

[11] = system: PA-1; experiment: as above; settings: Gynecologic cancer cell panel viability, ATPlite luminescence, 48 h; series mostly up to 57.5 µM
Outline: as §2

[12] = system: SKOV3; experiment: as above; settings: Gynecologic cancer cell panel viability, ATPlite luminescence, 48 h; series mostly up to 57.5 µM
Outline: as §2

[13] = system: Tov-21-G; experiment: as above; settings: Gynecologic cancer cell panel viability, ATPlite luminescence, 48 h; series mostly up to 57.5 µM
Outline: as §2

[14] = system: Tov112D; experiment: as above; settings: Gynecologic cancer cell panel viability, ATPlite luminescence, 48 h; series mostly up to 57.5 µM
Outline: as §2

[15] = Drug repurposing screens with cells derived from glioblastoma tumor samples (AID 1345199); settings: GBM patient neurospheres viability, ATP luminescence, 48 h; for Potency: tumour line A; further: potency means the concentration at half of the fitted maximal effect; on all read-outs here: nearly all actives have a fitted effect of over 40% in size
Outline: (§3)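 Primary testing used CD133+ neurospheres from four GBM patients, seven concentrations, 48 h exposure and ATP-based viability; confirmation added three slower-growing patient lines.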

[16] = system: astro; experiment: as above; settings: viability, ATP luminescence, 48 h; series mostly up to 45.9 µM
Outline: as §3

[17] = target: Nuclear receptor subfamily 1 group I member 2 (Rattus norvegicus) (UniProt Q9R1A7); experiment: qHTS assay for small molecule activators of the rat pregnane X receptor (rPXR) signaling pathway (AID 651751; call rule not given here); settings: rPXR reporter cells, luciferase (One-Glo), 24 h
[18] = qHTS assay for small molecule activators of the human pregnane X receptor (PXR) signaling pathway (AID 720659; call rule not given here); settings: DPX-2 HepG2 CYP3A4-luciferase, 24 h; series mostly up to 92.3 µM
[19] = system: NIH3T3; experiment: qHTS assay to identify novel small-molecules to repurpose for Merkel cell carcinoma treatment (AID 1296009); settings: MCC and control cell lines, CellTiter-Glo viability, 72 h; at 44.8 µM (top of the series); further: nearly all actives have a fitted effect of over 60% in size
Outline: as §1

[20] = at 45.9 µM (top of the series), tumour line B
[21] = at 45.9 µM (top of the series), tumour line D
[22] = at 46.1 µM (top of the series), tumour line C
[23] = at 20 µM (top of the series), tumour line C
[24] = at 21.2 µM (top of the series), tumour line B
[25] = at 21.2 µM (top of the series), tumour line D

Nuclear receptor subfamily 1 group I member 2 (Rattus norvegicus), sequence (Q9R1A7 whole entry, looked up): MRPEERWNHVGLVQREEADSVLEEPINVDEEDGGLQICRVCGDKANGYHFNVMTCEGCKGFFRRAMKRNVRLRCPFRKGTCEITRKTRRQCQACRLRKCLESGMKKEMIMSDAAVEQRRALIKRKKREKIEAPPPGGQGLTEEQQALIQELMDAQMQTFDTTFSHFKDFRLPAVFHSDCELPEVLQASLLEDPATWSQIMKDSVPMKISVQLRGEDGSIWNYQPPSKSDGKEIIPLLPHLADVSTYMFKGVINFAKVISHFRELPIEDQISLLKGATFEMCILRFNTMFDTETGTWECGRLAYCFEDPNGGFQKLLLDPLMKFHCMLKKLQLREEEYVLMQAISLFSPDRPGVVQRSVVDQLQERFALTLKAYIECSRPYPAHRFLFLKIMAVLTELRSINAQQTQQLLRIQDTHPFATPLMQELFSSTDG

**Q.** What does the source list for O=C(OCc1ccccc1)c1ccc(O)cc1?
**A.** outcome [1]: inactive; outcome [2]: inactive; Potency [3]: inactive; Potency [4]: inactive; Potency [5]: inactive; Potency [6]: inactive; Potency [7]: inactive; Potency [8]: inactive; Potency [9]: inactive; Potency [10]: inactive; Potency [11]: inactive; outcome [12]: inactive; Potency [13]: inactive; outcome [14]: inactive; activity, negative = cell killing [15, 20]: -16.7%; activity, negative = cell killing [15, 21]: -12.6%; activity, negative = cell killing [15, 22]: 10.4%; Potency [16]: inactive; max response [17]: 2.15%; outcome [18]: inactive

**Q.** Which results are given for Cc1c(Cl)cccc1Nc1ncccc1C(=O)O?
**A.** activity, negative = cell killing [15, 20]: -16.8%; activity, negative = cell killing [15, 21]: -17%

**Q.** What does the source list for C[C@]12CC[C@@H]3c4ccc(OC(=O)c5ccccc5)cc4CC[C@H]3[C@@H]1CC[C@@H]2O?
**A.** outcome [19]: inactive; Potency [3]: inactive; Potency [4]: inactive; Potency [5]: inactive; Potency [6]: inactive; Potency [8]: inactive; Potency [9]: inactive; Potency [10]: inactive; Potency [11]: inactive; outcome [12]: inactive; Potency [13]: inactive; outcome [14]: inactive; activity, negative = cell killing [15, 20]: -25.4%; activity, negative = cell killing [15, 22]: -17.8%; Potency [15]: 11.2 µM (active)

**Q.** Which activity, negative = cell killing [15, 20] does the source give for CCOC(=O)C1=C(COCCN)NC(C)=C(C(=O)OC)C1c1ccccc1Cl (stereo not drawn) here?
**A.** Its activity, negative = cell killing is -28.9%.

**Q.** What about the Potency [15] of the same molecule?
**A.** Its Potency is 11.2 µM (active).

**Q.** For Cc1cccc(Nc2ncccc2C(=O)O)c1C, which activity, negative = cell killing [15, 20] is on record?
**A.** Its activity, negative = cell killing is -17.7%.

**Q.** What about the activity, negative = cell killing [15, 21] of the same molecule?
**A.** Its activity, negative = cell killing is -8.87%.

**Q.** And the activity, negative = cell killing [15, 22]?
**A.** Its activity, negative = cell killing is -27.1%.

**Q.** Which results are given for O=C(O)CCC(=O)c1ccc(-c2ccccc2)cc1?
**A.** outcome [1]: inactive; outcome [2]: inactive; Potency [3]: inactive; Potency [4]: inactive; Potency [5]: inactive; Potency [6]: inactive; Potency [7]: inactive; Potency [8]: inactive; Potency [9]: inactive; Potency [10]: inactive; Potency [11]: inactive; outcome [12]: inactive; Potency [13]: inactive; outcome [14]: inactive; activity, negative = cell killing [15, 23]: -5.86%; activity, negative = cell killing [15, 24]: -10%; activity, negative = cell killing [15, 25]: -17.7%; Potency [16]: inactive

**Q.** Which activity, negative = cell killing [15, 23] does the source give for C=CC[N@@+]12CC[C@@]34c5ccccc5N5/C=C6/[C@H]7C[C@H]8[C@@]9(CC[N@@+]8(CC=C)C/C7=C/CO)c7ccccc7N(/C=C(/[C@@H](C[C@@H]31)/C(=C\CO)C2)[C@H]54)[C@@H]69 here?
**A.** Its activity, negative = cell killing is -3.52%.

**Q.** And the activity, negative = cell killing [15, 24]?
**A.** Its activity, negative = cell killing is -8.94%.

**Q.** What about the activity, negative = cell killing [15, 25] of the same molecule?
**A.** Its activity, negative = cell killing is 3.96%.
